In this test the target is T1, USP38, Q8NB14.
T1 chain: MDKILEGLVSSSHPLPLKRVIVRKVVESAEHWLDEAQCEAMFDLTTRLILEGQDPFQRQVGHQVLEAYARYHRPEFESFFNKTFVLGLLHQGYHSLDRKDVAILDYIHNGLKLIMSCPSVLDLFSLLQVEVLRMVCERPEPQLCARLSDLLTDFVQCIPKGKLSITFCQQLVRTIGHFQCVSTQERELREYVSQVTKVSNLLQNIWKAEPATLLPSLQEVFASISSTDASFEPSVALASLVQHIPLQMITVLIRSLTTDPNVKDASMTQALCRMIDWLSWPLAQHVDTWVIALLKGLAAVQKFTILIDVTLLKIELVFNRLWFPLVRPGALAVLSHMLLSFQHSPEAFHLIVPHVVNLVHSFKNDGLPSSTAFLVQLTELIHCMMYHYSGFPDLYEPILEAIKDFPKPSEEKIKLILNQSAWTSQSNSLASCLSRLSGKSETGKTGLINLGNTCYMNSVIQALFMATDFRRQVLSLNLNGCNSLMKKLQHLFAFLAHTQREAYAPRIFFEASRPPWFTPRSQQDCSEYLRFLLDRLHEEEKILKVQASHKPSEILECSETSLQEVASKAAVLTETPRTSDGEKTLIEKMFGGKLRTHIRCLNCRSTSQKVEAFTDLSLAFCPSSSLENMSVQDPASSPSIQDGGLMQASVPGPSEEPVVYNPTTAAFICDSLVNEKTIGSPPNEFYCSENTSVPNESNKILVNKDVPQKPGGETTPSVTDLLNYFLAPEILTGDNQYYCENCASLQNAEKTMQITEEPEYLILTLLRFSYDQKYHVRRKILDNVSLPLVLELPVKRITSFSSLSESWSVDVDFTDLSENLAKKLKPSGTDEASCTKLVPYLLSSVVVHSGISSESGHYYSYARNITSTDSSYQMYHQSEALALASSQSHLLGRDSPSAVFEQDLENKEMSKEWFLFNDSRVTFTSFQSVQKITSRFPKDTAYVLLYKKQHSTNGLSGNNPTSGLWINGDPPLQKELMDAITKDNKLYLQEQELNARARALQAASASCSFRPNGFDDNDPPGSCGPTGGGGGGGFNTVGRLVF
In words: median log2 fold change of GCK-ALFA target abundance (FLAG IP / Myc IP barcode read proportion) (log2 ratio); each designed protein is fused to an ALFA-tag nanobody in HEK293 cells to bring the named protein to FLAG-tagged glucokinase (GCK); Myc marks an untargeted standard; higher = target protein stabilised (more abundant). Particulars: target protein: 3xFLAG-MCP-GCK-ALFA reporter; HEK293 landing pad (RPLP). The method in brief: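 The readout is target abundance, the per-binder median log2 ratio of FLAG to Myc barcode read proportions. It came from HEK293 landing-pad cells carrying a recombined ALFA-nanobody-fused binder library, induced with 2 μg mL^−1 doxycycline and transfected with a plasmid for a FLAG-tagged target and a Myc-tagged standard. After 48 h, lysates were immunoprecipitated with anti-FLAG and anti-Myc, and circular RNA barcodes were reverse transcribed, amplified and sequenced. Each barcode needed a proportion of at least 10^−7 in both replicates and each binder at least 3 barcodes per replicate, a pseudocount of 10^−6 was added, and the replicates were pooled.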

B1: usp_38_diff_out_16_109_171 (protein)
chain: SADEEADRLLAEAAIRNLRALAEAAEAELEKLEARGASPEVLAAYRDLAELARRAAEEIERALEEGRDLRETTDREWDRVGAAAARAAELRRAEARRRSA
Regarding B1, the “median log2 fold change” value was -0.352.

B2: usp_38_diff_out_16_25_190 (protein)
chain: NVEALLRAHDELGRAAGYIVLAREHADSPEVKELLREAIESLERALRIAEEELHIPEEVAEKVKKLIEEAKKLLEEGADPEEVIKKLEEALDLLAEALAE
As for B2, the “median log2 fold change” value turned out to be 0.107.

B3: usp_38_diff_out_16_109_186 (protein)
chain: SEQAESDRLLAEAAIANFKALAADARAEAARLKAKGASQAVIDAYNALADTATAAAAALEAALAAGEDLRATLDAQWDAVGAAAAAARDLREAETAARSA
Turning to B3, the “median log2 fold change” value was 0.0614.

B4: usp_38_diff_out_16_25_202 (protein)
chain: EVEALLRAHDELGEAAGYILRARESEDEEERKKLLREALESLEKALDIMKKELKIPEEVAKKIQELIDEAKEKLEAGAPFEEVIKLLEEAIDLAAEALAA
Turning to B4, the “median log2 fold change” value came to 0.316.

B5: usp_38_diff_out_16_13_187 (protein)
chain: SELEKLLKKLEELTKKAEEKKKELEKLIKEGAPKEEIREKLEELRELLIEAAGTILEIRNLMVEKANEEQRKKAREKLKEAEEKLNEAINLYVEKELELA
As for B5, the “median log2 fold change” value is -0.622.

B6: usp_38_diff_out_16_109_181 (protein)
chain: SAEEEAAREYAEAAVANFRALAADAEARLARLEARGASPEVLAAYRDLAATARAAAAALEAAIAAGEDLRAAADAQWDAVGAAAARAAEIRRAEVRRRSA
Take B6: the “median log2 fold change” value is -0.515.

B7: usp_38_diff_out_16_37_203 (protein)
chain: SAAEVEALMARLREAVERARELIERARRAIEEGADEAEIERLLEEATRALEEAGRALAEILLLDPARYPEARALYDETAARFGEVVAEARDARRERRARA
On to B7, for which the “median log2 fold change” value is -0.344.

B8: usp_38_diff_out_16_25_199 (protein)
chain: NVEALLKAHDELGKAAGYILEAREHLDSPEVKELLEKAIEHLEEALKIMKEELKIPQETAKKIQELIEKAKKLLEEGADPEEVIKALEEAIDAAADALAS
On to B8, for which the “median log2 fold change” value was 0.324.

B9: usp_38_diff_out_16_25_195 (protein)
chain: SVEALLRAHDLIGRAAGLVLRARESEDPEEQRRLLEEAIRHLEEALELLKEELKIDEETAEKIEKLIEEARRLLEEGAPFEEVIKVLEEAIDLAVDALAK
For the molecule B9, the “median log2 fold change” value was 0.188.

B10: usp_38_diff_out_16_25_193 (protein)
chain: NVEALLRAHDALGRAAGYVVRARELGESPEARELLREAIRALREALRILREELRIPEEVARRIEEAIERAERLLEAGEPVEEVIEALEEAIDLAAAALAA
In the case of B10, the “median log2 fold change” value is 0.174.

B11: usp_38_diff_out_16_109_178 (protein)
chain: SAEDEANVEYAKAVIENLEKLAEEAEAELKRLQARGASAEVLAAYQKLADLAKEAAERLKKALAEGKDLRAIADEEWDRVGAAAAEAAELRQQEVRARSA
As to B11, the “median log2 fold change” value was found to be 0.375.

B12: usp_38_diff_out_16_109_182 (protein)
chain: AAEEEAARLLAEASIANFEALAEEARAQLAKAQARGASPEVLAALQDLADTARAAAAAIRRALEAGEDLRAVTDAQWDAVGAAAARANRLREAETDARSA
B12: the “median log2 fold change” value is 0.0957.

B13: usp_38_diff_out_16_109_174 (protein)
chain: SAQEEADREYALAVIENLKKLAKEAEEELKKLKARGASEEVLKAYEELAKTAKEAAKALEEALKAGEDLRAIANEKWDEVGKKAAEAAELLREEVRRRSA
For the molecule B13, the “median log2 fold change” value is -0.105.

B14: usp_38_diff_out_16_25_192 (protein)
chain: SVEALLRAHDLLGEAAGYILEAKEHKDSPKARELLEKAIKSLEEALRVMKEELKIDEEKAEEIEKLIKEAKKLLKEGAPVEEVIKVLEEAVDKAADALAE
As to B14, the “median log2 fold change” value was 0.243.

B15: usp_38_diff_out_16_109_176 (protein)
chain: SAQAEADRAFAEAVVANLRALAEDAEARLARLEARGASPAVLAAYRDLADTARAAAAALEEAIAAGEDLRAIANAQWDRVGAAAARAADLLRAEVDARSA
B15: the “median log2 fold change” value is 0.125.

B16: usp_38_diff_out_16_25_188 (protein)
chain: NVEALLEAHHHLGLAAGYIVLAKEHKDSEKAREYLEKAIEHLEEALRILEEELNIDEETAEEIRKLIEKAKKLLKEGAPVEEIIKLLEEAIDLMAKALAE
Consider B16, for which the “median log2 fold change” value stood at 0.00197.

B17: usp_38_diff_out_16_109_179 (protein)
chain: SAQAEADRAFAEAAIANFEALAADAEAELARLKARGASPEVLAAYQALADTARAAAAALRAALAAGEDLRAATNAKWDEVGAKAAEAAELRRAEVRRRSA
In the case of B17, the “median log2 fold change” value is -0.0762.

B18: usp_38_diff_out_16_109_177 (protein)
chain: SAQEEADREYAEAVIKNLKELAKEAKERLKKLEEKGASEEVLKAYKELAETAKKAAERLEKALKAGEDLRKIADEEWDKVGAAAAKAAEILREEVRKKSE
B18: the “median log2 fold change” value came out at 0.0634.

B19: usp_38_diff_out_16_109_172 (protein)
chain: SADAEADRLLAEAAIENLRALAEEARRELERLEAKGASEEVLAAYRALAETAEAAAATIEAALAAGKDIRATTDAQWDAVGAAAARASELREAEARARSA
Consider B19, for which the “median log2 fold change” value is -0.0926.

B20: usp_38_diff_out_16_25_200 (protein)
chain: SVEALLEAHDHLGEAAGHILRAKESKDEEEKKKLLEEAIKHLEKALKIMKEKLKIPEEVAEEIEKKIERAKKLLEEGAPFEEVIKELEEAIDLAAKALAA
Take B20: the “median log2 fold change” value was 0.457.

B21: usp_38_diff_out_16_25_191 (protein)
chain: SVEALLRAHDKLGEAAGYILQAKEKKDSEEARKLLEKAVKALEEALKILVEELKIDPKDAEEIEKLIKEAKKLLKEGAPVEEVIKVLEKAVDAAAKALAK
Consider B21, for which the “median log2 fold change” value stood at 0.0845.

B22: usp_38_diff_out_16_109_185 (protein)
chain: AAQREADRALAEAAIANFRALAAEARARAAALRARGAPQAVIDAYDDLAATADAAAAALEAALAAGEDLRAAVDREWDAVGAAAAAAEALRRAATAARSA
For the molecule B22, the “median log2 fold change” value is -0.358.

B23: usp_38_diff_out_16_109_180 (protein)
chain: SAEAEADKAYAEAVIANLEALAKAAEAELKKLKARGASPEVLAAYQALRDTAKAAAATLKAALAAGEDLRAIADAQWDAVGAAAAAAAALRRAEVAARSA
On to B23, for which the “median log2 fold change” value is -0.191.

B24: usp_38_diff_out_16_109_183 (protein)
chain: SADEEAARLLAEASIKNFRNLAKEAQAALAKAQARGASADVLAALQDLADTAKAAAERIEKAIKEGKDLLAVTNAEWDAVGAAAARARELREAETRARSA
Turning to B24, the “median log2 fold change” value is -0.397.

B25: usp_38_diff_out_16_109_184 (protein)
chain: SADEEADRLLAEASIKNFRDLSKDARAEAERLKARGASQAVIDAYNELAKTAEAAAEEIEKALEAGEDLRAVTDAQWDKVGAAAKKANDLRRAEARARTA
Take B25: the “median log2 fold change” value was -0.0394.

B26: usp_38_diff_out_16_25_197 (protein)
chain: SVEALLEAHDLIGRAAGYVLRARESEDPEEQRKLLREALEHLEEALKLLEEKLKIDPEKAKEIKKLIEEAKKLLEEGAPIEEVIAVVEKAIDLAVDALNE
Consider B26, for which the “median log2 fold change” value is 0.179.

B27: usp_38_diff_out_16_25_194 (protein)
chain: EVEALLKAHDEIGWAAGKLLEAKESKDPEEQKKLLEEALKHLEKALKILKEELKIDEETLKKIEELIKKAKKLLKEGAPFEEVIKTLEEAIDLAVDALNK
As for B27, the “median log2 fold change” value worked out at 0.00535.

B28: usp_38_diff_out_16_25_196 (protein)
chain: EVEALLRAHDEIGRAAGLVLRAREEEDPERQRELLREALEHLRRALEILREELRVDEETARELEELIERAERLLEEGAPAEEVIAVIEEAIDLAVDALAE
Regarding B28, the “median log2 fold change” value came to 0.215.

B29: usp_38_diff_out_16_109_173 (protein)
chain: SQQAEGDRLFAEAAAANFRSLAEDAEAALARAKERGASPEVLAALQDLADTAKAAADTIEKTIADGGDLRATTDAQWDAVGAAAARADAIRRAEARARSD
As for B29, the “median log2 fold change” value is -0.0935.

B30: usp_38_diff_out_16_25_201 (protein)
chain: EVEALLEAHDHLGDAAGYVLRAKESEDEEERKRLLREALESLRRALDILRERLHIPEEEAERIEALIEEAERLLEEGAPFEEVIAVVEEAIDLAAEALAR
B30: the “median log2 fold change” value stood at 0.237.

B31: usp_38_diff_out_16_25_189 (protein)
chain: SVEALLKAHEELGEAAGYIVQARENKDKPEARELLKKAIESLEKALEILEKELKIDEKVAKEIREKIERARKLLEEGKPVEEVIKELEEALDLAIEALAK
Take B31: the “median log2 fold change” value stood at 0.371.

B32: usp_38_diff_out_16_109_175 (protein)
chain: SAQAEADRAFAEAAIANFRSLAADARARLARLEARGASPEVLAAYADLAATATAAAAALEAALAAGEDLRAAANAAWDAVGAAAARAARLLQEEVRRRSA
As to B32, the “median log2 fold change” value was -0.756.

(Values after the supplement of paper PMC12632987.)
